# Measured values reported in PubChem BioAssay.
# Activity calls are given as the source filed them. The rule behind the calls is not given here.
# Biological target: Pantothenate synthetase (Mycobacterium tuberculosis (strain ATCC 25618 / H37Rv)) (UniProt P9WIL5)
# Assay: Recombinant Mtb pantothenate synthetase (PanC) inhibitors, coupled enzyme, confirmatory (AID 375);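 note: 0% = full reaction with vehicle and 100% = no enzyme background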
# Details: coupled enzyme assay; at 10 µM, hits give high values
# Chain of Pantothenate synthetase (Mycobacterium tuberculosis (strain ATCC 25618 / H37Rv)) (P9WIL5 whole entry, looked up): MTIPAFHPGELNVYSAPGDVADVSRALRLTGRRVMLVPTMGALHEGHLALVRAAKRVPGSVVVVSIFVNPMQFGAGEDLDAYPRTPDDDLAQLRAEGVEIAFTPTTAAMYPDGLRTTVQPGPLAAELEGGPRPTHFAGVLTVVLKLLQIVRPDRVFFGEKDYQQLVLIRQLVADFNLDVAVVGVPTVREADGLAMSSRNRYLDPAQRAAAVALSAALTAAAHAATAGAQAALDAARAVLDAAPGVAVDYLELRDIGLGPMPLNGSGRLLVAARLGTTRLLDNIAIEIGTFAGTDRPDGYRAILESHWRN
row,SMILES,inhibition
1,CCC(CC)C1C(C#N)=C(N)Oc2n[nH]c(C)c21 (configuration not stated),0% (inactive)
2,CC1CCN(C(=O)C2CCN(S(=O)(=O)c3cnc[nH]3)CC2)CC1,5% (inactive)
3,CN1CCN(CC(=O)Nc2ccc(Cl)cc2Cl)CC1,3% (inactive)
4,CN(C)CCSc1nnc2sc3ccccc3n12,8% (inactive)
5,NC(=O)CN1C(=O)C(O)(CC(=O)c2ccccc2O)c2ccccc21 (configuration not stated),0% (inactive)
6,CCN(CC)CC(=O)Nc1ccc(-c2nc3cc(NC(=O)CN(CC)CC)ccc3o2)cc1,7% (inactive)
7,CCOc1ccc(OCc2cccc(C(=O)N3CCOCC3)c2)cc1,2% (inactive)
8,CCOC(=O)c1sc(NC(=O)CSc2nnc(-c3ccco3)n2CC)c(C(=O)OCC)c1C,0% (inactive)
9,Cc1nc2ccc(S(=O)(=O)NCC(=O)N3CCCCC3)cc2s1,0% (inactive)
10,COc1cccc(-c2nnc(SCC(=O)N3CCCc4ccccc43)o2)c1,0% (inactive)
11,CS(=O)(=O)N(CC(=O)NCCSCc1cccc(Cl)c1)c1ccc2c(c1)OCO2,1% (inactive)
12,COC(=O)C1(C(=O)OC)Sc2ccccc2C1=O,3% (inactive)
13,CCOC(=O)c1[nH]c(C)c(C(=O)N2CCN(c3ccc(F)cc3)CC2)c1C,0% (inactive)
14,O=C(Nc1ccc(N2CCOCC2)c(Cl)c1)c1ccc(Br)o1,0% (inactive)
15,Nc1c(Sc2ccccc2)c(=O)[nH]c(=O)n1Cc1ccccc1,0% (inactive)
16,O=C(CSc1nnc2scc(-c3ccccc3)n12)N1CCN(Cc2ccccc2)CC1,6% (inactive)
17,COc1ccc(OC)c(C2=NOC(C(=O)Nc3c(C)n(C)n(-c4ccccc4)c3=O)C2)c1 (configuration not stated),2% (inactive)
